Gal4-VP16 FLuc: VP16 counterscreen qHTS for inhibitors of ROR gamma transcriptional activity; Drosophila S2 Gal4-VP16 UAS-luciferase, luminescence, 20 h; Potency, µM (titrated, usually from 53.6 µM), inactives show at the highest dose activity, negative = inhibition, usual class: inhibitors; 310,000 tested, 3.5% active; AID 2546, 2010;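 note: Gal4-VP16 expression switched on by copper sulfate through the metallothionein promoter; potency is the fitted concentration of half-maximal effect; % is set by controls: 0 for no effect and ±100 for the full control effect; nearly all actives have a fitted effect of over 50% in size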
Integrin act MD: qHTS for Activators of Integrin-Mediated Alleviation for Muscular Dystrophy; Potency, µM (series often up to 38.3 µM), without a hit: top-dose activation, actives largely listed as activators; 350,000 tested, 0.064% active; alpha7betagal myoblasts, beta-gal FDG fluorescence, 48 h;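 note: potency is the fitted concentration of half-maximal effect; 100% = response of the positive control SU9516; nearly all actives have a fitted effect of over 60% in size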
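alpha7betagal+/- myoblasts (passage 13, 250/well) treated 48 h at 37C with compounds at 1:260 dilution of DMSO stock. Lysed, then beta-galactosidase activity read as FDG fluorescence (ex 480/em 540) after 30 min, with pre-read for autofluorescence.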
ERG Ets-DNA blk: qHTS for Small Molecule Inhibitors of the ERG Ets/DNA interaction; fluorescence polarization, His-ERG Ets domain / labelled DNA; Potency, µM (highest dose often 76.9 µM), inactives show at the top dose FP activity, negative = inhibition, hits mostly inhibitors; 370,000 tested, 0.028% active; active = well fitted inhibition curve with a large enough effect in the polarisation, with a control signal flat; inconclusive = small, poorly fitted or top-dose-only effect, or effect the other way, or a change in a side signal; inactive = no such curve, though single readings can be large or run the other way; the % refers to the polarisation;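 note: polarization taken with two DNA probes labelled with fluorescein and Texas red; potency is the fitted concentration of half-maximal effect; % of control where 0% means no effect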
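His-tagged ERG Ets domain (1 uM in the protein solution; 300mM KCl, 50mM Tris-HCl, 1mM EDTA, 1mM DTT, pH 7.5) received compound, then a probe mix of 5 nM fluorescein-DNA and 100nM Texas-615-DNA. Fluorescence polarization was read for both dyes.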
RORg inh: qHTS for inhibitors of ROR gamma transcriptional activity; Nuclear receptor ROR-gamma (Mus musculus), P51450; Drosophila S2 Gal4-RORgamma UAS-luciferase reporter, 20 h; Potency, µM (series often up to 53.6 µM), for inactives: top-dose activity change, negative = inhibition, most hits filed as inhibitors; 310,000 tested, 5.4% active; AID 2551, 2010; note: potency is the fitted concentration of half-maximal effect; % is set by controls: 0 for no effect and ±100 for the full control effect; nearly all actives have a fitted effect of over 60% in size
Target sequence (P51450 whole entry, looked up, the tested form may be a part): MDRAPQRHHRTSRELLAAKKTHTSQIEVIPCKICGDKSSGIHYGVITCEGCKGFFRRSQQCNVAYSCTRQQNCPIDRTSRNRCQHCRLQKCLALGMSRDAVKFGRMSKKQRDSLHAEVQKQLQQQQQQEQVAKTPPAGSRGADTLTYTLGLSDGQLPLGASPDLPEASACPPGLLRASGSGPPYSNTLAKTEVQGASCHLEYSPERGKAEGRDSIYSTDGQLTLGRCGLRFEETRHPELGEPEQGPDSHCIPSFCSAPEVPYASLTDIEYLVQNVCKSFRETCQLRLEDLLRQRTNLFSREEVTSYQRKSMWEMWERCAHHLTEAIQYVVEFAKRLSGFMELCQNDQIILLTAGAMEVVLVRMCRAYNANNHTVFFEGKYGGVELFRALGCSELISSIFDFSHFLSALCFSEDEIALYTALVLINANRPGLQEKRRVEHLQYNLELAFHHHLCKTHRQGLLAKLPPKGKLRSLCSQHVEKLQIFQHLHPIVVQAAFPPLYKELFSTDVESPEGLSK
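Using a luciferase readout, inhibitors were identified by reduced reporter activity in Drosophila cells coexpressing a copper-inducible Gal4–ROR gamma fusion and UAS-driven Photinus luciferase, incubated 20 hr after 700 uM copper sulfate.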
Giardia killer: Small Molecules that selectively kill Giardia lamblia: qHTS | Giardia lamblia trophozoite viability | activity change, % at 7.66 µM, hits read low | 340,000 tested, 0.15% active | AID 540267, 2011; in the data active = activity change below about -80%; inconclusive = between about -30% and that limit;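 note: parasites exposed to compound for two days anaerobically before the ATP read; % is set by controls: 0 for no effect and ±100 for the full control effect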
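Luminescent ATP signal served as the viability read-out, measured 15-30 min after adding ATP detection reagent to trophozoites that had been incubated with compounds for 48 hrs at 37 deg C anaerobically at 100 cells/well.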
* hit, by the source's call; ? = inconclusive; nt = no result shown; ! = not confirmed by another sample; [ ] = another dose, or the depositor's remark. Shown is part of a subset that was picked to be rich in hits. Unless noted, calls come from the whole dose curve; as a rule, active = well fitted curve in the direction sought with a large enough effect; inconclusive = small, poorly fitted or top-dose-only effect, or another doubt; inactive = no such curve, though single readings can be large; an effect the other way counts as inactive or inconclusive.

SMILES	Gal4-VP16 FLuc	Integrin act MD	ERG Ets-DNA blk	RORg inh	Giardia killer
Cc1c(C(=O)N/N=C/c2cccs2)nnn1-c1nonc1N	?	?	-1%	11µM*	-10
O=C(Nc1ccc2nc(-c3cccs3)[nH]c2c1)c1cccs1	-7%	-6%	-3%	-2%	-6
CCOc1ccc(NC(=S)NNC(=S)Nc2cccc(C(F)(F)F)c2)cc1	-19%	7%	14%	?	0
O=C(CCl)N(C/C=C/c1ccccc1)c1ccc2c(c1)OCCO2	?	-58%	7%	13µM*	16
CCc1nnc(N/N=C/c2c(C)[nH]c3ccccc23)n1N	-7%[10 µM]	7%	1%	?	-14
COc1ccc2c(c1OC)C(Cc1ccccc1)N1CCc3cc4c(cc3C1=C2)OCO4 (stereo not drawn)	14µM*	nt	nt	?	nt
Cc1ccccc1-n1c(-c2ccc3ccccc3n2)n[nH]c1=S	5µM*	0%	4%	0.32µM*	4
Cc1nn(C)c(Cl)c1NC(=O)OCc1ccc(Cl)cc1Cl	8.9µM*	-23%	-3%	?	-22
Cc1nnnn1/C(=C\c1ccccc1)C(=O)OCC(=O)NC1CCCCC1	nt	10%	3%	nt	10
O=C(NC(=S)N1CCN(c2ccc(F)cc2)CC1)C12CC3CC(CC(C3)C1)C2	3.2µM*	-30%	-1%	1.3µM*	-7
Cc1ccc(C2(c3noc(CN(C)Cc4cccnc4)n3)CCCC2)cc1	13µM*	8%	-8%	?	?
C=CCn1c(-c2ccccc2[N+](=O)[O-])n[nH]c1=S	?	?	-3%	3.2µM*	-6
CC1CCC(NC(=O)c2ccc3c(c2)OCO3)CC1 (stereo not drawn)	?	-30%	2%	10µM*	-29
CC1=C(C(=O)N2CCCC(C(=O)c3cccc4ccccc34)C2)OCCO1 (stereo not drawn)	13µM*	-21%	-8%	?	2
Nc1nc2ccc(S(=O)(=O)N3CCCCC3)cc2s1	?	3%	-7%	13µM*	-15
C[Si](C)(C)Cl	-6%	nt	nt	-17%	nt
Cc1ccc(Cl)cc1N	1%	nt	nt	0%	nt
CCC(CC)C1C(C#N)=C(N)Oc2n[nH]c(C)c21 (stereo not drawn)	7%	0%	0%	-17%	-4
Oc1cccc(/C=N/Nc2nn3cnnc3c3ccccc23)c1	-12%	18%	-16%	-34%	-15
CC(=N/O)/C(C)=N\NC(=O)c1ccccn1	5µM*	20%	4%	6.3µM*	0
Clc1cccc(/C=N/Nc2ncnc3ccccc23)c1	4.5µM*	4%	-2%	1.3µM*	2
Nc1ccc(-n2cc(-c3ccccc3)[nH]c2=S)cc1	?	-38%	-11%	8.9µM*	-7
Oc1ccc(/C=C\c2cc(O)cc(O)c2)cc1	13µM*	nt	nt	3.5µM*!	nt
COc1cccc(C(=O)O/N=C(\N)c2ccccn2)c1	14µM*	0%	3%	?	16
CCOc1ccc(NC(=O)C2CC(=O)N(c3ccc(C(C)C)cc3)C2)cc1 (stereo not drawn)	nt	nt	-5%	nt	nt
SMILES	Gal4-VP16 FLuc	Integrin act MD	ERG Ets-DNA blk	RORg inh	Giardia killer
Cc1cccc(-n2nc3c(c2NC(=O)c2ccc4c(c2)OCO4)CS(=O)(=O)C3)c1C	-4%	29%	-8%	0%	-14
CCN1/C(=C2/SC(=S)N(C)C2=O)C=Cc2cc(C)ccc21	nt	26%	7%	nt	45
CO[C@H]1COC(=O)[C@@H](Cc2ccccc2)NC(=O)[C@@H](C)COC(=O)C/C=C\[C@@H]1C	3%[10 µM]	nt	nt	-15%[10 µM]	nt
COc1ccc(N2C(=O)C3[C@@H](C2=O)C2(Cl)C(Cl)=C(Cl)C3(Cl)C2(OC)OC)cc1 (stereo partly drawn)	5%	36%	8%	2%	0
N/C(=N\OC(=O)c1ccc(F)cc1)c1cccc([N+](=O)[O-])c1	-11%	?	-7%	2%	10
CC(=O)Nc1ccc(NC(=S)NC(=O)c2ccc([N+](=O)[O-])cc2)cc1	-3%	22%	-9%	-13%	-13
CC(C)NC(=O)Cn1ncn2c(cc3cc(F)ccc32)c1=O	nt	nt	1%	nt	nt
Cc1cccc(NC(=S)N2CCC(c3nc4ccccc4o3)CC2)c1C	?	-9%	nt	10µM*	3
CCN(CC(=O)NC(=O)NCc1ccco1)Cc1ccccc1	nt	-38%	8%	nt	-6
CC(=O)C1(O)Cc2c(O)c3c(c(O)c2C(OC2CC(N)C(O)C(C)O2)C1)C(=O)c1c(O)cccc1C3=O (stereo not drawn)	?	nt	nt	11µM*	nt
COc1ccc(/C=C2\SC(=S)N(CCCC(=O)Nc3ccc(O)cc3)C2=O)cc1	1µM*	-37%	11%	1.4µM*	12
COc1cccc(/C=C/C(=O)OCC(=O)N2c3ccccc3NC(=O)C2(C)C)c1	-4%	-19%	1%	-1%	-16
Fc1ccccc1NC(=S)NCCc1ccc(Cl)cc1	?	-21%	5%	8.9µM*	-10
O=C1CCCC2=C1C(c1ccccc1)NC(=S)N2 (stereo not drawn)	-21%	-30%	5%	-1%	0
COc1ccc(C(=O)N/C(=C/c2ccccc2F)C(=O)NCCN2CCOCC2)cc1OC	0%	2%	21%	-4%	11
Cc1ccc(C=Nc2ccccc2C(N)=O)o1	20µM*	27%	3%	?	1
COc1cc2c(cc1NC(=O)Nc1ccccc1)oc1ccccc12	-11%	-2%	0%	?	-5
NC(=S)NCc1cccnc1	-6%	-5%	1%	-5%	-21
O=C(O)CCCNC(=O)CCn1nnc2ccccc2c1=O	-17%	11µM*	5%	7%	-26
Nc1nc(NCc2ccccc2)nc(Nc2ccc(F)cc2)c1[N+](=O)[O-]	5%	20%	-9%	-7%	0
CCn1cc(C2=NC(C)(C)CO2)c2ccccc21	?	-9%	-3%	20µM*	-19
COc1cc(OC)cc(C(=O)NCC(c2cccs2)S(=O)(=O)c2ccc(F)c(C)c2)c1 (stereo not drawn)	nt	nt	0%	nt	nt
CCOC(=O)c1nn(-c2ccc(C)c(C)c2)c(=O)c(C#N)c1C	-2%	5%	1%	-23%[1.91 µM]	-16
CCCCNc1nc(C)c(C(C)=O)cc1C#N	20%	?	-5%	-2%	-2

Bioassay records as filed in PubChem.
